This is an account of results in PubChem BioAssay AID624351 (Southern Research Specialized Biocontainment Screening …, 2012).

The structures appear in SMILES notation. In all, about 2,400 compounds went through this assay and about 1,400 (58%) were called active. So high a share suggests a set chosen from earlier hits. The list shows a part of the results. Values without a mark were called inactive.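 How the source made its calls: active means inhibition of 30% or more at any tested dose; inconclusive means primary hits over the limit that were never retested; inactive means the rest.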

This assay is described as follows: coupled detection enzyme interference, dose response, artefact control for MgcRacGAP inhibitor project, biochemical, coupled enzyme counter-screen (AID 624351).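 Further: signal is the ADP detection kit reading of free GDP without any GAP enzyme.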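 On inhibition: 0% = median positive control wells and 100% = median negative control wells.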 The note with it: ADP Hunter coupled enzyme counter-screen, fluorescence, no MgcRacGAP; series mostly up to 80 µM; inhibition: at the top concentration. (In general: The purpose of a counterscreen is to sort out artefacts and off-target activity.)
Take `COc1ccc(-c2nc(-c3ccc(O)cc3O)cs2)cc1OC`: the IC50 (commonly the midpoint of a concentration-inhibition curve) is 55.4 µM (active).

Regarding `COc1cc(/C=N/NC(=S)Nc2cccc(C(=O)O)c2)ccc1O`, the IC50 is 46.3 µM (active).

For `CCN(Cc1ccccc1)C1CCN(Cc2ccc(SC)cc2)CC1`, the inhibition – broadly, the drop in the measured response relative to a control, in per cent – was 17.8%.

In the case of `C/C(=N\Nc1nc2ccccc2[nH]1)c1cccs1`, the IC50 was 28.4 µM (active).

Take `CCOC(=O)c1sc(=S)[nH]c1C`: the IC50 was 46 µM (active).

Take `CCOc1cc(/C=C2\CN(CC)C/C(=C\c3ccc(O)c(OCC)c3)C2=O)ccc1O`: the IC50 is 61.9 µM (active).

On to `COc1ccc(OC(=O)c2cc(S(=O)(=O)N3CCCC3)ccc2Cl)cc1`, for which the “inhibition” value was 2.36%.

For the compound `CC1(C)OC(C)(C)/C(=C/Nc2ccc(O)cc2)C1=O`, the half-maximal inhibitory concentration (IC50) was 22.2 µM (active).

`COc1ccc(N)cc1NC(=O)CN1CCOCC1`: the “inhibition” value was 26.4%.

As for `CN(C)c1ccc(/C=C2/NC(=O)NC2=O)cc1`, the IC50 is 52.8 µM (active).

`S=c1[nH]c2ccccc2n2c(=S)[nH]nc12`: the IC50 was 51.8 µM (active).

On to `CCOc1cc(CN2CCN(C(=O)CC(C)C)CC2)ccc1OC`, for which the “inhibition” value was 19%.

Take `COCCCNCCCCOc1c(Cl)cc(C)cc1Br`: the “inhibition” value is 18.9%.

Turning to `Nc1cc(Br)c(N)c(Br)c1`, the IC50 is 10.6 µM (active).

`C[n+]1c(-c2ccccc2)cc2c(=Cc3ccccc3)c3ccccc3n21`: the “inhibition” value was 1.82%.

For the compound `Oc1ccc(-c2csc(Nc3ccccn3)n2)c(O)c1`, the IC50 was 63.3 µM (active).

For `C=CCN=c1scc(C)n1/N=C/c1ccc(O)c(O)c1`, the IC50 is 15.4 µM (active).

Regarding `COc1cccc(C(=O)N2CCN(C3CCN(Cc4ccccc4)CC3)CC2)c1OC`, the “inhibition” value was 19.7%.

For the compound `Clc1cc(Br)ccc1OCCOCCN1CCCC1`, the “inhibition” value was 11.4%.

Consider `CN(C)c1ccc(C=Cc2cnccn2)cc1`, for which the half-maximal inhibitory concentration (IC50) was 53 µM (active).

As for `COc1ccc(OC)c2c(C)c(C)[nH]c12`, the IC50 was 28.7 µM (active).

With `Cc1cc(C)c(OCCCCN(C)Cc2ccccc2)c(C)c1`, the “inhibition” value is 14.7%.

Turning to `CCOc1cccc(CNc2ccc(O)cc2)c1OCc1ccc(Cl)cc1Cl`, the “inhibition” value was -24.7%.

`CCn1c2ccccc2c2cc(CNCc3ccc(OC)cc3OC)ccc21`: the “inhibition” value is 7.53%.

Take `CCOC(=O)c1[nH]c2ccccc2c1NC(=S)Nc1cc(C)ccc1C`: the IC50 was 39.4 µM (active).

As to `c1csc(CNc2ccc3c(c2)OCCO3)c1`, the IC50 was 69.2 µM (active).

Take `CS(=O)(=O)N1CCN(C2C3CC4CC(C3)CC2C4)CC1` (centres undefined): the “inhibition” value was 19.5%.

With `Oc1ccc(Nc2ncnc3c2oc2ccccc23)cc1`, the IC50 was 20 µM (active).

With `COc1cc(/C=N/NC(=O)CCNC(=O)c2ccccc2Cl)ccc1O`, the IC50 is 32.2 µM (active).

Turning to `COc1cc(N=Nc2c(C)n(C)n(-c3ccccc3)c2=O)ccc1N`, the half-inhibitory concentration (IC50) is 47.2 µM (active).

With `c1ccc(CNC23CC4CC(CC(C4)C2)C3)nc1`, the “inhibition” value was 17.5%.

In the case of `Cc1c(O)ccc(/C(Cc2ccc3ccccc3n2)=N\O)c1O`, the IC50 is 76.5 µM (active).

With `O=C(CNCc1ccco1)Nc1ccc(N2CCCCCC2)cc1`, the “inhibition” value is 29.8%.

On to `CN(C)c1ccc(N=c2sc3ccccc3n2C)cc1`, for which the IC50 is 26.7 µM (active).

Regarding `CN(Cc1ccccc1)C(=O)C1CCCN(Cc2ccc(Cl)cc2)C1` (centres undefined), the “inhibition” value was 13.7%.

As for `COc1ccc(N2CCC(CNC(=S)Nc3cc(C)cc(C)c3)C2)cc1` (centres undefined), the “inhibition” value was 28%.

For `Cc1ccc(/C=C2/C(=O)ON=C2c2ccccc2)o1`, the “inhibition” value is -8.72%.

Regarding `Oc1ccc2ccccc2c1Br`, the IC50 was 15.8 µM (active).

With `O=c1c(-c2cccc(Cl)c2)c[nH]n1-c1ccccc1`, the IC50 was 52.1 µM (active).

`COc1ccc2[nH]c3c(=O)n(Cc4ccc(C(=O)N5CCC(C(N)=O)CC5)cc4)c(=S)[nH]c3c2c1`: the IC50 is 37.6 µM (active).

Turning to `COc1cc(N2C(=O)C=CC2=O)ccc1N1C(=O)C=CC1=O`, the “inhibition” value is 3.9%.

As to `Cc1cc(O)c(C)c(O)c1/C=N/NC(=O)c1cccnc1`, the IC50 was 77.5 µM (active).

Turning to `S=c1[nH]cc2cnccn12`, the IC50 was 72.1 µM (active).

Take `CN(C)CCCNCC(=O)c1c(-c2ccccc2)n(C)c2ccccc12`: the inhibition is -1.7% [at 10 µM].

In the case of `Nc1ccc2c(c1Br)Cc1ccccc1-2`, the IC50 was 59.2 µM (active).

On to `Nc1nc(Sc2ccc([N+](=O)[O-])c3nonc23)c2[nH]cnc2n1`, for which the “inhibition” value was 0.9%.

Consider `CCc1cc(/C(Cc2csc(C)n2)=N/O)c(O)cc1O`, for which the IC50 was 33.2 µM (active).

With `COc1ccc(-c2cn[nH]c2-c2ccc(O)cc2O)cc1`, the IC50 is 47.9 µM (active).

On to `O=S(=O)(c1ccc2ccccc2c1)N1CCN(c2ccc(O)cc2)CC1`, for which the IC50 was 39.5 µM (active).

`COc1cc(/C=N/NC(=S)Nc2cccc(S(=O)(=O)N(C)C)c2)ccc1O`: the IC50 is 27.7 µM (active).

Consider `COc1ccc(CN2CCCN(C)CC2)c(OC)c1C`, for which the “inhibition” value was 16.2%.

As to `Cc1ccc(C)c(OCC(O)CN2CCC(C)CC2)c1C` (centres undefined), the “inhibition” value is 12.6%.

On to `O=C1CCC(C2CCc3cc(O)ccc3C2)C1` (centres undefined), for which the IC50 was 77.7 µM (active).

For `COc1cc(/C=C(\C#N)C(=O)c2c[nH]c3ccccc23)cc(OC)c1O`, the IC50 is 51.3 µM (active).
